The nature of test [1]: Quantitative High-Throughput drug screen in 47 multiple myeloma cell lines against the NCATS MIPE library collection: KMS34_JCRB cell viability assay (AID 1918985). Also: nearly all actives have a fitted effect of over 40% in size. The method in brief: (§1)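 Plated at 500 cells per well, myeloma lines received MIPE 4.0 compounds by pin tool. Following 48 h culture at 37 °C, CellTiter-Glo luminescence gave viability relative to DMSO and media-only controls.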

The nature of test [2]: Quantitative High-Throughput drug screen in 47 multiple myeloma cell lines against the NCATS MIPE library collection: OCIMY7_PLB cell viability assay (AID 1918987). Also: nearly all actives have a fitted effect of over 65% in size. The method in brief: as §1
Test [3] in a line: Quantitative High-Throughput drug screen in 47 multiple myeloma cell lines against the NCATS MIPE library collection: OPM1_PLB cell viability assay (AID 1918989). Also: nearly all actives have a fitted effect of over 40% in size. The essentials:
as §1

Test [4] can be described thus: Quantitative High-Throughput drug screen in 47 multiple myeloma cell lines against the NCATS MIPE library collection: SKMM1_PLB cell viability assay (AID 1919863). Also: nearly all actives have a fitted effect of over 35% in size. Conditions: SKMM1 myeloma viability, CellTiter-Glo ATP, 48 h; viability: hits give low values. The method in brief: as §1
(In general: ATP-based viability assays read luminescence as a measure of living cells.)

Test [5] can be described thus: Quantitative High-Throughput drug screen in 47 multiple myeloma cell lines against the NCATS MIPE library collection: U266_ATCC cell viability assay (AID 1919864). Also: nearly all actives have a fitted effect of over 35% in size.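 As to viability (% of DMSO control): 0% = media-only wells without cells and 100% = DMSO-only wells.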 The essentials:
as §1

The nature of test [6]: Quantitative High-Throughput drug screen in 47 multiple myeloma cell lines against the NCATS MIPE library collection: XG6_PLB cell viability assay (AID 1919865). Also: nearly all actives have a fitted effect of over 40% in size. The method in brief: as §1
Test [7] is described as follows: Quantitative High-Throughput drug screen in 47 multiple myeloma cell lines against the NCATS MIPE library collection: VP6_DJ cell viability assay (AID 1919867). Also: nearly all actives have a fitted effect of over 40% in size. The essentials:
as §1

Test [8] in a line: Quantitative High-Throughput drug screen in 47 multiple myeloma cell lines against the NCATS MIPE library collection: UTMC2_PLB cell viability assay (AID 1919868). Also: nearly all actives have a fitted effect of over 55% in size.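 As to viability (% of DMSO control): 100% = DMSO-only wells and 0% = media-only wells without cells.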 Particulars: CellTiter-Glo ATP luminescence, 48 h; viability (% of DMSO control): at 45.8 µM (top of the series) unless noted. The essentials:
as §1

The nature of test [9]: Quantitative High-Throughput drug screen in 47 multiple myeloma cell lines against the NCATS MIPE library collection: XG1_PLB cell viability assay (AID 1919866). Also: nearly all actives have a fitted effect of over 35% in size. The method in brief: as §1
Test [10] is described as follows: Quantitative High-Throughput drug screen in 47 multiple myeloma cell lines against the NCATS MIPE library collection: OCIMY5_PLB cell viability assay (AID 1918988). Also: nearly all actives have a fitted effect of over 65% in size. The essentials: as §1

In PubChem BioAssay (NCATS) one finds Potency and viability data, which are given here for 16 compounds.

Inconclusive results are not listed. Unmarked numbers belong to inactive results. Active and inactive are the calls of the source. Calls follow the shape of the dose curve; as a rule, active = well fitted cell-killing curve with a large enough effect; inconclusive = small, poorly fitted or top-dose-only effect, or effect the other way; inactive = no such curve, though single readings can be large or run the other way.
Potency is read from the fitted curve at half-maximal effect.

In the case of `NC(=O)Nc1cc(-c2cccc(F)c2)sc1C(=O)N[C@H]1CCCNC1`, the Potency is 93.5 nM (active) in [1]; 264 nM (active) in test [2]; 296 nM (active) in [3]; 7430 nM (active) in [4]; 5900 nM (active) in test [5]; 83.3 nM (active) in test [6]. Besides, the Potency in test [7] was 166 nM (active); in test [8], 105 nM (active).
In the case of `CC(C)(O)c1cc2nc(-c3cnc(N)nc3)nc(N3CCOCC3)c2s1`, the Potency in test [1] is 37.2 nM (active); in test [2] it was 372 nM (active); in [3], 166 nM (active); in test [4], 235 nM (active); in [5] it was 105 nM (active); in test [6], 264 nM (active). Besides, the Potency in test [9] was 118 nM (active); in test [7], 83.3 nM (active).
As for `CNC(=O)c1ccccc1Nc1nc(Nc2ccc(N3CCOCC3)cc2OC)ncc1Cl`, the Potency in test [1] was 935 nM (active); in test [2], 332 nM (active); in test [3] it was 5260 nM (active); in test [5] it was 13200 nM (active); in test [6], 5900 nM (active); in test [9], 6620 nM (active). The Potency in test [7] was 526 nM (active); in [8] it was 209 nM (active).
As to `Nc1ccccc1NC(=O)c1ccc(CNc2nccc(-c3cccnc3)n2)cc1`, the Potency in test [1] was 935 nM (active); in test [2], 526 nM (active); in test [3] it was 264 nM (active); in [4] it was 1660 nM (active); in [5], 1660 nM (active); in [6], 2640 nM (active). The Potency in test [9] was 1180 nM (active); in test [7], 469 nM (active); in [8], 833 nM (active).
Regarding `COc1cc2c(Oc3ccc(NC(=O)C4(C(=O)Nc5ccc(F)cc5)CC4)cc3F)ccnc2cc1OCCCN1CCOCC1`, the Potency in test [1] is 10500 nM (active); in [2] it was 264 nM (active); in test [3] it was 4180 nM (active); in test [5] it was 20900 nM (active); in test [6], 5260 nM (active); in test [9], 9350 nM (active). The Potency in test [7] is 3720 nM (active).
On to `COC(=O)Nc1nc2ccc(C(=O)c3ccc(F)cc3)cc2[nH]1`, for which the Potency is 935 nM (active) in test [1]; 296 nM (active) in test [2]; 469 nM (active) in test [10]; 469 nM (active) in test [6]; 332 nM (active) in test [9]; 935 nM (active) in [7].
For `O=C(Nc1cn[nH]c1-c1nc2ccc(CN3CCOCC3)cc2[nH]1)NC1CC1`, the Potency in test [1] is 418 nM (active); in test [2], 332 nM (active); in test [3], 1660 nM (active); in test [4], 10500 nM (active); in [5], 2350 nM (active); in test [6] it was 743 nM (active). In addition, in [7], the Potency was 2960 nM (active).
For orientation: viability means the share of living cells, or the viability signal relative to a control. Regarding `COc1ccc(C=Cc2cc(OC)c(OC)c(OC)c2)cc1O`, the Potency entry in [1], in test [2], in test [3], in test [5], in [9] and in [7] was “inactive” throughout. Besides, in test [8], the Potency entry was “inactive”. Moreover, in test [4], the viability was 34.9%.
As to `CC(C)[C@H](C(=O)Nc1ccc(C(=O)NO)cc1)c1ccccc1`, the Potency was 264 nM (active) in [1]; 418 nM (active) in [2]; 469 nM (active) in test [3]; 935 nM (active) in test [5]; 2350 nM (active) in test [6]; 833 nM (active) in test [9]. In addition, the Potency in test [7] is 372 nM (active); in test [8] it was 469 nM (active).
`Cc1nc(Nc2n[nH]c3c2CN(C(=O)N[C@H](CN(C)C)c2ccccc2)C3(C)C)c2sccc2n1`: the Potency in test [1] was 469 nM (active); in test [2], 209 nM (active); in test [3], 469 nM (active); in test [4], 743 nM (active); in test [5], 526 nM (active); in [6], 372 nM (active). Also, the Potency in test [7] is 372 nM (active).
For `O=C(Nc1ncc(-c2cc(C(F)F)nn2-c2c(Cl)cccc2Cl)s1)C1CC1`, the Potency is 264 nM (active) in [1]; 166 nM (active) in test [2]; 418 nM (active) in test [3]; 332 nM (active) in test [4]; 2960 nM (active) in test [5]; 187 nM (active) in test [6]. In addition, the Potency in test [7] is 418 nM (active); in test [8], 526 nM (active).
As for `COc1cc2c(Oc3ccc(-c4cnc(Nc5ccc(F)cc5)n(C)c4=O)cc3F)ccnc2cc1OCCCN1CCOCC1`, the Potency is 18700 nM (active) in test [1]; 7430 nM (active) in [2]; 6620 nM (active) in test [3]; 29600 nM (active) in test [4]; 20900 nM (active) in test [5]; 7430 nM (active) in test [9]. In addition, the Potency in test [7] is 2640 nM (active).
Consider `O=C(CCCCCCNC(=O)c1cnc(N(c2ccccc2)c2ccccc2)nc1)NO`, for which the Potency was 5900 nM (active) in test [1]; 13200 nM (active) in test [2]; 6620 nM (active) in [3]; 9350 nM (active) in test [4]; 9350 nM (active) in [5]; 14800 nM (active) in test [6]. The Potency in test [9] was 9350 nM (active); in test [7], 2350 nM (active); in test [8], 7430 nM (active).
In the case of `Clc1cccc(-c2nnnn2Cc2cccnc2)c1Cl`, the Potency entry in [1], in test [10] and in test [8] was “inactive” throughout. Moreover, the values for the Potency in [2], in test [6] and in test [9] were 3720 nM (active), 16600 nM (active) and 18700 nM (active), respectively.
For `CCC[C@H](NC(=O)C(C#N)=Cc1cccc(Br)n1)c1ccccc1`, the Potency in [1] was 4690 nM (active); in test [2], 526 nM (active); in test [3], 935 nM (active); in test [5], 5900 nM (active); in test [6] it was 2350 nM (active); in [9] it was 1660 nM (active). The Potency in [7] and in test [8] was 2090 nM (active) in each case.
Take `COC(=O)C[C@](O)(CCCC(C)(C)O)C(=O)O[C@@H]1C(OC)=C[C@]23CCCN2CCc2cc4c(cc2[C@H]13)OCO4`: in test [1], the Potency is 16600 nM (active). Moreover, the Potency entry in test [2], in test [3], in test [6] and in test [9] was “inactive” in each case.
